# Screening results (PubChem)
# Shown are actives, neighbours in structure and some others; about 10% of the full set was active somewhere.
# HPGD inh = HPGD (human) dehydrogenase inhibition; P15428; purified HPGD, NADH fluorescence kinetic, PGE2 substrate; Potency, µM, usual class: inhibitors; actives 4.3% (n = 150,000); AID 894
# Target sequence (P15428 whole entry, looked up): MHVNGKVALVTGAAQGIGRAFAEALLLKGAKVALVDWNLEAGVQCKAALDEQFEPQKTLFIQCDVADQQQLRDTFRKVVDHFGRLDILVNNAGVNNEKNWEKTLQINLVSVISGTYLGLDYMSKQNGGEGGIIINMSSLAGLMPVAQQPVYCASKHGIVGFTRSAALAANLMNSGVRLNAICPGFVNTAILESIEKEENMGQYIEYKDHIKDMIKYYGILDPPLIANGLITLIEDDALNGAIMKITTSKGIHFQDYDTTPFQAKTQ
#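 NADH formation kinetics: reaction with 30 uM PGE2 and 1 mM NAD+ (final), 20 nM enzyme, Tris-HCl pH 8 with Tween 20, after 15 min compound preincubation at room temperature. Fluorescence change, last versus first of five reads.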
# PNC inhibitor = inhibitors of perinucleolar compartment assembly. activity change (PNC), negative = inhibition, % at 10 µM. actives 3.1% (n = 140,000). PC3M PTB-GFP, PNC prevalence imaging, 16 h; active compounds read low;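 active = readout at or below -70, meaning at least 70% loss of cells showing the perinucleolar compartment, a nuclear body marking cancer cells; inconclusive = readout between -30 and a set limit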
#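 Read-out is percentage of cells bearing a perinucleolar compartment, from automated 20x imaging of fixed, Hoechst-stained PC3M PTB-GFP cells. Cells were seeded 4 h, then exposed 16 h to compound (23 nl of library stock) in duplicate plates.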
# LMNA splice mod = LMNA splicing modulation; Potency, µM (series often up to 46.1 µM), hits mostly inhibitors; HeLa LMNA splicing GFP/RFP minigene ratio, 48 h; AID 1487; actives 0.01% (n = 200,000); active = well fitted inhibition curve with a large enough effect in the signal ratio, with a control signal flat, not every such curve was filed as active; inconclusive = small, poorly fitted or top-dose-only effect, or effect the other way, or a change in a side signal; the % refers to the signal ratio
#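 S3 HeLa cells stably expressing lamin A-EGFP splicing minigene plus DsRed2, 600 cells/well, 48 h compound exposure at 37C. Laser-scanning cytometry; analysed as GFP (500-530 nm)/RFP (575-640 nm) total intensity ratio; 0.5% DMSO vehicle.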
# 12-hLO inh = inhibitors of human 12-lipoxygenase (ALOX12) | P18054 | purified 12-hLO, xylenol orange hydroperoxide absorbance | Potency, µM (highest dose often 57.1 µM), usual class: inhibitors | actives 0.12% (n = 150,000) | AID 1452; active = well fitted inhibition curve with a large enough effect; inconclusive = small, poorly fitted or top-dose-only effect; note: nearly all actives have a fitted effect of over 55% in size
#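 Xylenol orange chromogenic assay: hydroperoxide from 12hLO oxidises Fe(II), giving red-shifted Fe(III)-XO absorbance. Conditions: 150 nM enzyme, 40 uM arachidonic acid, 25 mM Hepes pH 7.0, 0.01% Triton X-100, 30 min, room temperature.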
# ALDH1A1 inh = ALDH1A1 (human) enzyme inhibition; P00352; Purified ALDH1A1, NADH fluorescence, propionaldehyde substrate; Potency, µM (highest dose often 75.3 µM), actives largely listed as inhibitors; actives 7.3% (n = 220,000)
# A number is an active result; - = inactive; ? = inconclusive; . = no result given; [ ] = another dose, or the depositor's remark. Unless noted, calls come from the whole dose curve; as a rule, active = well fitted inhibition curve with a large enough effect (not every such curve was filed as active); inconclusive = small, poorly fitted or top-dose-only effect, or another doubt; inactive = no such curve, though single readings can be large or run the other way.
SMILES,HPGD inh,PNC inhibitor,LMNA splice mod,12-hLO inh,ALDH1A1 inh
CC1(C)CC(=O)c2c(Cc3ccccc3)noc2C1,.,.,?,.,-
CCOc1cc(/C=N/N2C(=O)NC3(CCCCC3)C2=O)cc(Br)c1O,.,.,-,.,15µM
COC(=O)/C=C/c1cc(O)ccc1O,.,.,.,.,28µM
Cc1ccc(C(=O)N2CCN(c3ccc(NC(=O)CSc4ccc(Cl)cc4)cc3)CC2)cc1,-,-113,?,-,?
COc1ccc(CCC(=O)NCCc2cn3c(C)csc3n2)cc1,-,-,-,-,18µM
COc1ccc(N=Cc2ccc(-c3ccccc3)o2)cc1,.,.,-,.,3.16µM
CN(C)CCNC(=O)CN1C(=O)CCn2nc(-c3cn(C)c4ccccc34)cc21,.,.,-,.,.
CCN(CC)C(=O)C1CCCN(Cc2ccccc2C(F)(F)F)C1 (centres undefined),-,-,-,-,3.55µM
COC(=O)C1=C(C)NC(=O)C1(NC(=O)c1ccncc1)C(F)(F)F (centres undefined),.,.,.,.,-
Cc1cc(C)c(NS(=O)(=O)c2ccc(NC(=O)c3cccs3)cc2)c(C)c1,-,-,?,-,-
CCOc1ccc(CNC(=S)N/N=C/c2cccnc2)cc1,-,?,?,-,-
Nc1nonc1C(=O)N/N=C/c1cccc([N+](=O)[O-])c1,-,-,-,-,-
COC(=O)c1ccc(NC(=O)c2cc(S(=O)(=O)N3CCOCC3)cn2C)cc1,.,.,-,.,.
CC(C)(C)c1ccc(C(=O)Nc2ccc(C=C(C#N)C#N)cc2)cc1,-,-134,-,-,4µM
Cc1cccc(N2CCN(S(=O)(=O)c3c(C(=O)N4CCC(C)CC4)c(C)n(C)c3C)CC2)c1C,.,.,-,.,.
COc1ccccc1-n1c(SCC(=O)N2CCCC2)nc2cccnc21,?,-110.1,-,-,?
CC(=O)Nc1ccc(N/C=C/C(=O)c2ccco2)cc1,25µM,?,-,-,4.5µM
Cc1cccc(NC(=O)C2C(c3ccccc3)C2(Cl)Cl)c1 (centres undefined),.,.,-,.,25µM
O=C(Oc1ccccc1O)c1cccc2ccccc12,.,.,-,.,-
O=C(COC(=O)Cc1ccc(-c2ccccc2)cc1)NCc1ccc(F)cc1,-,-,-,-,-
CC(C)(C)n1nc2c(c1NC(=O)c1ccc(S(=O)(=O)N3CCCCC3)cc1)CS(=O)C2 (centres undefined),-,-,-,-,25µM
C=CCNC(=O)c1ccccc1CCc1ccccc1,.,.,.,.,-
CC1CCN(CCOc2ccccc2-c2ccccc2)CC1,-,-105,-,-,?
c1ccc([P+](CC[P+](c2ccccc2)(c2ccccc2)c2ccccc2)(c2ccccc2)c2ccccc2)cc1,-,.,.,-[11.4 µM],-[13.5 µM]
CC1Cc2ccccc2N1C(=O)CNc1cccc(S(=O)(=O)N2CCCC2)c1 (centres undefined),.,.,-,.,20µM
SMILES,HPGD inh,PNC inhibitor,LMNA splice mod,12-hLO inh,ALDH1A1 inh
CCC(C)NC(=O)CNC(=S)N(Cc1ccccc1F)C1CCCCC1 (centres undefined),.,.,-,.,10µM
Oc1ccc(C2CNCc3sccc32)cc1O (centres undefined),7.1µM,.,?,.,?
CCOC(=O)c1sc2nc3c(SCC(=O)O)cc(C(=O)c4ccccc4O)cn3c(=O)c2c1C,.,.,?,.,-
Cc1c(Cl)cccc1NC(=O)Cn1cnc2nc3c(cc2c1=O)CCCC3,.,.,-,.,.
COc1ccc(C(=O)NC(=S)Nc2ccc3c(c2)Cc2ccccc2-3)cc1,-,?,-,-,10µM
CC(C)Cn1c(=O)c(-[n+]2ccccc2)c([O-])c2ccccc21,.,.,.,.,2.8µM
Cc1noc(/C=C/c2ccccc2F)c1S(=O)(=O)N1CCC(C(=O)N(C)Cc2ccco2)CC1,.,.,-,.,.
CCC(c1nnnn1C1CCCCC1)N(Cc1ccco1)Cc1cc2ccc(OC)cc2[nH]c1=O (centres undefined),-,-,-,-,?
Cc1nn(CCC(=O)NNC(=S)Nc2ccc([N+](=O)[O-])cc2)c(C)c1[N+](=O)[O-],.,.,.,.,4.47µM
COc1cccc(CNC(=O)CN2C(=O)CCCc3ccccc32)c1OC,.,.,-,.,.
CSc1nnc(-c2ccccc2N=Cc2c(C)[nH]n(-c3ccc4ccccc4c3)c2=O)c(=O)[nH]1,17.8µM,-,-,?,?
Cn1c(=O)n(Cc2ccccc2Cl)c(=O)c2c1nc1n2CCN1c1ccccc1,.,.,-,.,.
CN(c1ccc(C(=O)N2CCN(Cc3ccc4c(c3)OCO4)CC2)cc1)S(=O)(=O)c1ccccc1,-,-,?,-,-
CCOC(=O)C1=C(C)NC(=S)NC1c1cc(C)sc1C (centres undefined),.,.,.,.,40µM
C/C=C(\C)C(=O)O[C@H]1C[C@@]2(C)CCC(C(C)C)C2(O)CC[C@@]1(C)O (some centres undefined),-,.,.,.,-
CCOC(=O)N1CCC(NC(=O)CC(NS(=O)(=O)c2ccc(C)cc2)c2ccco2)CC1 (centres undefined),-,-,-,-,-
CO/N=C(\c1nonc1N)N1CCN(c2ccc([N+](=O)[O-])cc2Cl)CC1,-,?,-,-,?
COc1ccccc1CCNC(=O)C1(c2cccs2)CCOCC1,.,.,-,.,.
O=C(Nc1ccccc1)N1CCCC2(CCNCC2)C1,-,.,.,-,-
O=C(COc1ccccc1)NCc1ccccc1,28.2µM,-,-,-,-
COc1ccccc1N(O)C1CC(=O)N(c2ccc(Br)cc2)C1=O (centres undefined),28µM,?,-,?,18µM
NC1=NCCCC1,-,.,.,-,-
CC(=O)NC(CC(=O)NC12CC3CC(CC(C3)C1)C2)c1ccccc1 (centres undefined),-,-,-,-,-
COc1ncc2nc(C)c(=O)n(C[C@H]3CCCO3)c2n1,-,.,.,-,-
CN(c1ccc(C(=O)Nc2ccc3c(c2)OCCO3)cc1)S(C)(=O)=O,-,-,-,-,-
SMILES,HPGD inh,PNC inhibitor,LMNA splice mod,12-hLO inh,ALDH1A1 inh
COCCN(CCOC)c1nc(C)nc2c1nc(-c1ccccc1)n2CC1CCN(C)CC1,?,.,.,-,?
Cn1ccnc1SCC(=O)Nc1cccc2ccccc12,25.1µM,?,-,-,-
Cc1cc(=O)oc2cc(O)c(CN(C)CC(=O)O)cc12,?,.,.,-[11.4 µM],?
CSc1cc(/C=N/O)c(SC)s1,11µM,-,-,-,?
COc1ccc(C(=O)OCCN2CCOCC2)cc1OC,.,?,-,-,-
O=C(NC1CCCCCCC1)C1CCC(CNc2c(N3CCCC3)c(=O)c2=O)CC1 (centres undefined),4µM,-119,-,-,?
Cc1cccc(N(CC(=O)Nc2ccc(CC#N)cc2)S(C)(=O)=O)c1,-,-84.2,-,-,-
COc1ccccc1CN1CC[C@@]2(CCCN(C(=O)c3c(C)noc3C)C2)C1,-,.,.,-,-
CCN(CC)C(=O)CN(C#N)c1nc(OC)nc(N(C)C)n1,-,-81.8,-,-,-
COc1ccc2c(C)cc(N3CCOCC3)nc2c1,?,?,-,-,?
